In the library only some 4% were active in any assay of this set; here they are far more common.
Mdm2-MdmX inh: inhibitors of human Mdm2-MdmX association, primary screen, cell-based, luminescence, split luciferase, SaOS-2, uHTS; 330,000 tested, 3% active; SaOS-2 split-luciferase Mdm2/MdmX complementation; inhibition, % at 8 µM; Protein Mdm4 (Homo sapiens) + E3 ubiquitin-protein ligase Mdm2 (Homo sapiens), …; AID 485346, 2010;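 active means inhibition of at least 50% at 8 µM in the primary screen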
Gli-Sufu block: Gli-Sufu pathway antagonists, primary screen, luciferase luminescence, Sufu-KO-LIGHT cells, uHTS; Sufu-KO-LIGHT fibroblasts, Gli luciferase reporter luminescence; inhibition, % at 5 µM; 340,000 tested, 0.74% active; AID 588413, 2011;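 active means inhibition above about 55%, limit read from the data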
CSC inhib: cancer stem cell viability inhibitors, primary screen, luminescence | cancer stem cell-like cells viability | inhibition, % at 7.5 µM | 300,000 tested, 1.1% active | AID 2717, 2010; in the data active means inhibition above about 75%; inconclusive means no clear call, values can overlap the other calls; tested in HMLE shEcad cells
Shn3 3UTR inh: reduction of Shn3 3'UTR firefly luciferase signal, primary screen, Schnurri-3 inhibitor project, cell-based, Clone20 osteoblasts, set 2 | Clone20 osteoblast Shn3 3'UTR firefly luciferase, 24 h | inhibition, % at 12.5 µM | 360,000 tested, 0.52% active;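 active means mean inhibition of at least 75% with every replicate also reaching 75%; inconclusive means mean inhibition at least 75% but some replicate below; inactive means mean inhibition below 75%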
Beta cell apopt: inhibitors of cytokine-induced beta cell apoptosis, primary screen, luminescence; protection from apoptosis, % (concentration not given with the values); INS-1E cytokine-induced death, ATP luminescence, 48 h; percent of positive-control rescue, neutral wells zero; 300,000 tested, 0.8% active;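 active means Every replicate reaches about 75%, or at least half do and their mean reaches it too, limit read from the data; inconclusive means At least half of replicates reach the limit but their mean does not; inactive means Under half of replicates reach the limit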;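 further: higher means more ATP so stronger rescue from cytokine killing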
PAX8 inh HTS: inhibitors of PAX8-driven TPO luciferase reporter, primary screen, RMG-I cells, single concentration | SteadyGlo, 24 h | AID 652154, 2013 | 360,000 tested, 1.2% active | inhibition, % at 12.6 µM;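 active means mean replicate inhibition at least 60% with every replicate also reaching 60%; inconclusive means only one of the two criteria is met; inactive means mean below 60% and not all replicates reaching 60%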;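 further: luciferase light reporting Pax8 driven TPO promoter activity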
Numbers stand for hits; i = inactive; ? = inconclusive; nt = no result shown; ! = not confirmed by another sample.

SMILES	Mdm2-MdmX inh	Gli-Sufu block	CSC inhib	Shn3 3UTR inh	Beta cell apopt	PAX8 inh HTS
CC(C)NC(=O)Nc1ccc2c(c1)C(=O)N([C@@H](C)CO)C[C@@H](C)[C@@H](CN(C)C(=O)c1ccccc1)OCCCC[C@@H](C)O2	nt	nt	nt	nt	nt	i
CC1CC(C)CN(C(=O)c2cc3cc(Br)cc(Br)c3o2)C1 (stereo not drawn)	i	i	88.7	i	i	i
C[C@@H]1CN([C@@H](C)CO)C(=O)c2cc(NC(=O)c3ccccc3)ccc2O[C@@H](C)CCCCO[C@@H]1CN(C)C(=O)Nc1ccccc1	nt	nt	nt	nt	nt	i
COc1cccc(CNC(=O)C[C@@H]2CC[C@@H](NC(=O)C3CCOCC3)[C@@H](CO)O2)c1	nt	nt	nt	nt	nt	i
COc1cccc2c1C(=O)c1c(O)c3c(c(O)c1C2=O)CC(O)(C(C)=O)CC3OC1CC(O)C(O)C(C)O1 (stereo not drawn)	nt	55	nt	i	nt	i
C[C@H]1CN([C@@H](C)CO)C(=O)c2cccc(NC(=O)Nc3cccc4ccccc34)c2O[C@@H]1CN(C)C(=O)Nc1ccc(C(F)(F)F)cc1	nt	nt	nt	nt	nt	74
CCCCCc1cc(O)c2c(C)cc(=O)oc2c1	i	i	i	i	130.0	nt
C[C@@H]1CN([C@H](C)CO)C(=O)c2cc(C3=CCCC3)cnc2O[C@@H]1CN(C)Cc1cccc(F)c1	nt	nt	nt	nt	nt	i
CCCNC(=O)C[C@H]1CC[C@H]2[C@H](COc3ccc(NC(=O)c4cc(C)on4)cc3C(=O)N2C)O1	nt	nt	nt	nt	nt	i
CC(C)NC(=O)Nc1ccc2c(c1)C(=O)N([C@@H](C)CO)C[C@@H](C)[C@@H](CN(C)S(=O)(=O)c1ccc(Cl)cc1)OCCCC[C@@H](C)O2	nt	nt	nt	nt	nt	i
CCCOc1cccc(NC(=O)c2c(-c3ccccc3)noc2C)c1	i	i	i	i	i	i
CCOc1ccc(Nc2oc(-c3ccco3)nc2C#N)cc1	i	i	nt	i	i	nt
C=CCC[C@@H](Cc1ccc(F)cc1)C(=O)OC[C@H](Cc1c[nH]c2ccccc12)NC(=O)[C@@H](CC=C)CC(=O)N[C@H](CO)Cc1ccccc1	i	i	i	i	i	i
Cc1ccc(OCCCCN(C)Cc2ccccc2)c(Br)c1	i	i	94	i	i	nt
Cc1nc(SCc2nc3ccc(C(F)(F)F)cc3[nH]2)c2oc3ccccc3c2n1	i	i	104	i	i	i
Cc1cccc(NC(=O)COC(=O)c2cccc3c2C(=O)c2ccccc2C3=O)c1C	i	i	i	i	i	i
Oc1c(C(c2cccs2)N2CCC3(CC2)OCCO3)sc2ncnn12 (stereo not drawn)	i	i	i	87.9	i	nt
Cc1ccc(S(=O)(=O)Nc2ccc3c(c2)C(=O)N([C@@H](C)CO)C[C@H](C)[C@H](CN(C)S(=O)(=O)c2ccccc2)OCCCC[C@H](C)O3)cc1	nt	nt	nt	nt	nt	67.1
COc1ccc(Cl)cc1N/C(N)=N/c1nc(C)cc(=O)[nH]1	i	i	i	i	i	i
COc1ccccc1N1CCN(C(=O)c2ccc3c(=O)n(Cc4ccco4)c(=S)[nH]c3c2)CC1	i	i	i	i	i	i
COc1ccc2c(C)nc(Nc3nc(C)c(C)c(=O)[nH]3)nc2c1	i	i	106	i	i	i
COCCCNC(=S)N/N=C/c1cccc(OC)c1O	i	i	i	nt	88	i
Cc1cccc(OCC(=O)Nc2ccc(C(=O)NCc3cccnc3)cc2)c1	i	nt	i	nt	112.9	nt
COC(=O)C1=C(C)N(Cc2cccc(C(F)(F)F)c2)C(=NCc2ccc3c(c2)OCO3)NC1c1cccc(F)c1 (stereo not drawn)	nt	nt	nt	nt	nt	65
O=C(NCCCN1CCOCC1)[C@H]1[C@H](CO)[C@H]2Cn3c(cccc3=O)[C@@H]1N2C(=O)C1CCCCC1	nt	nt	nt	nt	nt	i
SMILES	Mdm2-MdmX inh	Gli-Sufu block	CSC inhib	Shn3 3UTR inh	Beta cell apopt	PAX8 inh HTS
CCOC(=O)COc1ccccc1/C=C\[N+](=O)[O-]	nt	i	i	96.7	106.4	nt
COc1ccc(-c2oc3cc(O)c(OC)c(O)c3c(=O)c2OC)cc1O	nt	i	nt	i	nt	62.7
CCCCN(C=O)c1c(CC)nc2ccc(C(=O)Nc3cc(-c4ccccc4)ccc3OC)cn12	nt	nt	nt	i	nt	75
O=c1c2c3c(sc2n(CCN2CCCCC2)c(=O)n1Cc1ccco1)CCCCC3	i	i	i	i	93	nt
O=C(NCCc1c[nH]c2ccccc12)C1CCC(Cn2c(=S)[nH]c3ccccc3c2=O)CC1 (stereo not drawn)	i	i	76.4	i	i	i
C[C@H](CO)N1C[C@H](C)[C@H](CN(C)C(=O)Nc2ccc3c(c2)OCO3)Oc2c(NC(=O)Nc3ccccc3)cccc2C1=O	nt	nt	nt	nt	nt	72
C[C@H]1CN([C@@H](C)CO)S(=O)(=O)c2ccc(C#CC3CCCC3)cc2O[C@@H]1CN(C)Cc1cccnc1	nt	nt	nt	nt	nt	98.0
Cc1nn(-c2ccccc2)c(C)c1/C=N/NC(=O)c1cc(-c2ccc(Br)s2)[nH]n1	i	i	76	i	i	i
CCCNC(=O)[C@@H]1[C@@H](CO)[C@@H]2Cn3c(ccc(-c4cccc(F)c4)c3=O)[C@H]1N2C(=O)CC	nt	nt	nt	nt	nt	i
C[C@@H]1CN([C@@H](C)CO)C(=O)c2cccc(NC(=O)c3ccncc3)c2O[C@@H]1CN(C)S(=O)(=O)c1cccs1	nt	nt	nt	nt	nt	98
O=C(Nc1cc(Cl)ccc1-n1cncn1)c1ccco1	i	i	i	i	i	i
Nc1ccc(C23CC4CC(CC(CO)(C4)C2)C3)cc1	i	i	i	i	i	nt
COC(=O)c1c(-c2ccc(N(C)C)cc2)sc2ccc(OC)cc12	i	i	105.6	i	i	i
CCOC(=O)c1c(C)[nH]c(C)c1C(=O)CSc1nc2ccccc2n1CC	i	i	i	i	i	i
O=C(OCC1OC2C(Oc3nc(=O)ccn32)C1O)c1ccccc1 (stereo not drawn)	i	i	i	i	i	nt
N#C[C@H]1[C@H](c2ccc(C#Cc3ccccc3F)cc2)[C@H](CO)N1C(=O)C1CCC1	nt	nt	nt	nt	nt	87.0
CCCNC(=O)Nc1ccc2c(c1)C(=O)N(C)C[C@@H](OC)[C@H](C)CN(C(=O)C1CCOCC1)[C@@H](C)CO2	nt	nt	nt	nt	nt	i

Screens deposited in PubChem BioAssay by several laboratories.
